Here are results for 54 molecules from PubChem BioAssay AID1578 (Sanford-Burnham Center for Chemical Genomics, 2009).

Where “and” joins values, the source holds several entries; their conditions need not be identical. Equal values may be shown once. Among all 290,000 compounds or so, about 3,000 (1%) were called active. For the sample, actives were picked, then their nearest neighbours and some compounds at random. A number with no mark means an inactive call. Cut-off read from the data, not from the text of the source: active = inhibition mostly above about 36% (no sharp cut-off); inactive = mostly below about 34%.

This test can be described thus: NOD1 signaling inhibitors, primary screen, cell-based, luminescence, uHTS (AID 1578).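 Note: HEK-293T reporter cells stimulated with the NOD1 agonist gamma-tri-DAP.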 To be noted: NOD1-driven NF-kB luciferase reporter cells, at 4 µM, active compounds read high. On the technique in general: Reporter assays use an easily measured gene product as a stand-in for the process of interest.
For the molecule `Cc1nn(-c2ccccc2)c2c1CC1(C(=O)N(C)C(=O)N(C)C1=O)C1CCCCN21` (centres undefined), the inhibition was -10.6%.
For the molecule `Cc1ncc(CN2CCCC(C(=O)c3sccc3C)C2)s1` (centres undefined), the inhibition is -24.9%.
Then `Cc1cccc(N2C(=O)NC(=O)/C(=C\C=C\c3ccco3)C2=O)c1`, with -6.1%.
Then `O=C1NC(=O)N(Cc2ccccc2)C(=O)/C1=C\c1ccco1`, with -5.6%; and `O=C(Cc1ccccc1)Oc1cccc(-n2cnnn2)c1`, with -14.2%; and `C=CCn1c(O)c(C(CC)=NCCc2ccccc2)c(=O)[nH]c1=O`, with -24.2%.
`O=S(=O)(c1ccc(Cl)cc1Cl)N1CCCC1c1cccnc1` (centres undefined): the inhibition was -4.1%.
For `NC(=S)c1cn(C2OC(CO)C(O)C2O)c2ncnc(N)c12` (centres undefined), the inhibition is 104% (active).
Then `COC(=O)C1=Nc2ccccc2/C1=C\c1c(O)n(-c2ccc(Br)cc2)c(=O)[nH]c1=O`, with 56.2%; and `COc1ccc(/C=C/C(=O)c2c(O)n(CCC3=CCCCC3)c(=O)[nH]c2=O)cc1OC`, with 14.2%; and `C=C(C)Cn1c(=O)n(CC2CS2)c2ccccc21` (centres undefined), with 8.9%.
Turning to `Cc1ccc(N2C(=O)NC(=O)/C(=C/C=C/c3ccco3)C2=O)cc1`, the inhibition was 87.4% (active).
Then `O=c1[nH]c(=O)n(-c2ccccc2)c(O)c1/C=C1/C(c2ccccc2)=Nc2ccccc21`, with 81.6% (active).
Then `CN1C(=O)C(=Cc2cn(CC#N)c3ccccc23)C(=O)N(C)C1=O`, with 1.8%; and `O=Cc1cn(Cc2ccccc2F)c2ccccc12`, with 30.3%; and `CCCCCn1c(=O)c(C(=O)Nc2ccncc2)c(O)c2ccccc21`, with 69.7% (active).
On to `COC(=O)C(C)Oc1cc(C)cc2oc(=O)c3c(c12)CCCC3` (centres undefined), for which the inhibition is -9.2%.
For the molecule `O=Cc1cn(Cc2ccc(F)cc2)c2ccccc12`, the inhibition was 6.2%.
Then `COCc1ccc(CN2CCCC(C(=O)c3sccc3C)C2)o1` (centres undefined), with -44.8%; and `Cc1cc(N2CCCC2)ccc1C=C(C#N)C#N`, with -24.7%; and `COC(=O)c1c(C)n(Cc2ccccc2)c2ccc(O)cc12`, with 19.6%.
Consider `COc1cc(/C=C(/C)[N+](=O)[O-])ccc1OCc1ccccc1Cl`, for which the inhibition is 86.8% (active).
Regarding `Cc1nc2cc(C(F)(F)F)ccc2n1C1CCN(Cc2nnnn2Cc2cccs2)CC1`, the inhibition is -21.1%.
The result for `CC12CC[C@H]3[C@@H](CCC4(O)C[C@H](O)CCC34/C=N/NC(=O)c3ccccc3Cl)C1(O)CCC2C1=CC(=O)OC1` (some centres undefined) reads 3%; that for `CCCCCn1c(=O)c(C(=O)Nc2cccc(C)c2)c(O)c2ccccc21`, -15.2%; that for `Cc1nc2cc(C(F)(F)F)ccc2n1C1CCN(Cc2nnnn2CCc2ccccc2)CC1`, -27.2%.
As for `C=CCn1c(O)c(/C=C2/C=CC=N2)c(=O)[nH]c1=O`, the inhibition was -27.6%.
For `C/C(=C\c1ccc(N(C)C)cc1)[N+](=O)[O-]`, the inhibition is 41.9%.
On to `COC(=O)c1c(C)n(Cc2ccc3c(c2)OCO3)c2ccc(O)cc12`, for which the inhibition was 48.3% (active).
Take `O=c1cccc2n1CC1CC2CN(C(c2cccc(F)c2)c2sc3ncnn3c2O)C1` (centres undefined): the inhibition was -12.7%.
As to `CC[C@@]1(O)C(=O)OCc2c1cc1n(c2=O)Cc2cc3c(NC(=O)CN)cccc3nc2-1`, the inhibition is 7.7%.
As for `CCOC(=O)c1c(-n2c(C)cc(C=C3C(=O)NC(=O)NC3=O)c2C)sc2c1CCCC2`, the inhibition is 1.7%.
As to `COc1cccc(NP(=O)(Oc2ccccc2)Oc2ccccc2)c1`, the inhibition was -28.2%.
For the molecule `O=C(NC1(C(F)(F)F)Oc2ccc(Cl)cc2O1)N1CCC2(CC1)OCCO2` (centres undefined), the inhibition was 5%.
As for `Cc1ccccc1-n1c(O)c(C=NCCN2CCOCC2)c(=O)[nH]c1=O`, the inhibition was -5.7%.
Regarding `O=C(Cn1nc(-c2ccc(Cl)cc2)ccc1=O)N1CCC2(CC1)OCCO2`, the inhibition was -21%.
Consider `CCC(=NCCO)c1c(O)n(-c2ccccc2)c(=O)[nH]c1=O`, for which the inhibition was 11.4%.
The result for `COc1cc2c(cc1OC)-c1c(OC)c(OC)c(OC)c3ccnc(c13)C2=O` reads 25.5%; that for `CC(C)c1ccc(N2C(=O)NC(=O)/C(=C\C=C\c3ccco3)C2=O)cc1`, 78.9% (active).
Take `O=C1NC(=O)N(CCc2ccc(F)cc2)C(=O)/C1=C/c1cccs1`: the inhibition is 12.9%.
The result for `O=C1NC(=O)N(CCc2ccc(F)cc2)C(=O)/C1=C/C=C/c1ccccc1` reads 42.2% (active); that for `CC(C)c1ccc(N2C(=O)NC(=O)/C(=C/C=C/c3ccco3)C2=O)cc1`, 56.9%; that for `Cc1ccc(N2C(=O)NC(=O)/C(=C\C=C\c3ccco3)C2=O)cc1C`, 48.7%.
`O=C1NC(=O)N(CCc2ccc(F)cc2)C(=O)/C1=C/c1ccco1`: the inhibition was 10.2%.
With `CCCC(C)n1[nH]c(=O)c2c1NC(=O)CSC2c1ccccc1` (centres undefined), the inhibition was -4.2%.
On to `COc1ccc(CCN(C)Cc2ccc(F)cc2F)cc1OC`, for which the inhibition is -4.5%.
Regarding `O=[N+]([O-])c1ccc(Nc2ccccc2)cc1`, the inhibition was 26.1%.
Regarding `CC(C)C(=O)Nc1nnc(CCN(CCc2nnc(NC(=O)C(C)C)s2)[N+](=O)[O-])s1`, the inhibition was 0.8%.
As for `COc1cc(CC2C(=O)N(C)C(=O)N(C)C2=O)ccc1OCc1ccccc1`, the inhibition was -15.9%.
With `C[C@H]1CCC[C@H](O)CCCCCc2cc(O)cc(O)c2C(=O)O1`, the inhibition is 71.9% (active).
For the molecule `C[C@H]1CCCC(=O)CCCCCc2cc(O)cc(O)c2C(=O)O1`, the inhibition was 10.7%.
As to `CC1CCC[C@H](O)CCCCCc2cc(O)cc(O)c2C(=O)O1` (some centres undefined), the inhibition is -20.3% and 0.8%.
Turning to `COc1ccc(S(=O)(=O)NC(CC(=O)N2CCC3(CC2)OCCO3)C(C)C)cc1` (centres undefined), the inhibition was -3.9%.
Then `Cc1cccnc1-n1c(-c2ccccc2)nc2ccccc2c1=O`, with -2.5%.

As a reminder, the inhibition is the relative decrease from the control value, in per cent.
